# ChEMBL document CHEMBL2218924, “A broad activity screen in support of a chemogenomic map for kinase signalling research and drug discovery” (Biochem J, 2013)
# Legend:
# [1] = target: Ribosomal protein S6 kinase beta-1 (Homo sapiens) (UniProt P23443); conditions: at 1 µM
# [2] = target: Ribosomal protein S6 kinase beta-1 (Homo sapiens) (UniProt P23443); conditions: at 10 µM
# [3] = target: Serine/threonine-protein kinase Nek6 (Homo sapiens) (UniProt Q9HC98); conditions: at 1 µM
# [4] = target: Serine/threonine-protein kinase Nek6 (Homo sapiens) (UniProt Q9HC98); conditions: at 10 µM
# [5] = target: Serine/threonine-protein kinase Nek7 (Homo sapiens) (UniProt Q8TDX7); conditions: at 1 µM
# [6] = target: Serine/threonine-protein kinase Nek7 (Homo sapiens) (UniProt Q8TDX7); conditions: at 10 µM
# [7] = target: T1, Serine/threonine-protein kinase NLK (Homo sapiens) (UniProt Q9UBE8); conditions: at 1 µM
# T1 sequence (whole entry): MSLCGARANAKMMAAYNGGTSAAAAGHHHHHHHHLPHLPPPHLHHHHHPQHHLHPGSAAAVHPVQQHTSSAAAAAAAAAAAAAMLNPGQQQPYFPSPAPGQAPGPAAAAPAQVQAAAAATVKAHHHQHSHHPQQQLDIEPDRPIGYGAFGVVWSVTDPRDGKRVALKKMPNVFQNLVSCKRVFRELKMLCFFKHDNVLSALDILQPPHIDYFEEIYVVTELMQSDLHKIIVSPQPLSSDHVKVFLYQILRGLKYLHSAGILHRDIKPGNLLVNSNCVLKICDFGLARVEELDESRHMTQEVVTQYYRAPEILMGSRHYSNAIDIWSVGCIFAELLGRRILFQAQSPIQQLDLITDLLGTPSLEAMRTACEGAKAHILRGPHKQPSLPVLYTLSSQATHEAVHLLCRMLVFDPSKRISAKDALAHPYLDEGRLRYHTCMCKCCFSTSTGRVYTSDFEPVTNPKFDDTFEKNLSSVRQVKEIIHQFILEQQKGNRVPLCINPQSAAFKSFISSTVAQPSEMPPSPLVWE
# [8] = target: T1, Serine/threonine-protein kinase NLK (Homo sapiens); conditions: at 10 µM
# [9] = target: Serine/threonine-protein kinase PAK 2 (Homo sapiens) (UniProt Q13177); conditions: at 1 µM
# [10] = target: Serine/threonine-protein kinase PAK 2 (Homo sapiens) (UniProt Q13177); conditions: at 10 µM
# [11] = target: Serine/threonine-protein kinase PAK 4 (Homo sapiens) (UniProt O96013); conditions: at 1 µM
# [12] = target: Serine/threonine-protein kinase PAK 4 (Homo sapiens) (UniProt O96013); conditions: at 10 µM
# [13] = target: Serine/threonine-protein kinase PAK 5 (Homo sapiens) (UniProt Q9P286); conditions: at 1 µM
# [14] = target: Serine/threonine-protein kinase PAK 5 (Homo sapiens) (UniProt Q9P286); conditions: at 10 µM
# [15] = target: Serine/threonine-protein kinase PAK 6 (Homo sapiens) (UniProt Q9NQU5); conditions: at 1 µM
# [16] = target: Serine/threonine-protein kinase PAK 6 (Homo sapiens) (UniProt Q9NQU5); conditions: at 10 µM
# [17] = target: PAS domain-containing serine/threonine-protein kinase (Homo sapiens) (UniProt Q96RG2); conditions: at 10 µM
# [18] = target: Activated CDC42 kinase 1 (Homo sapiens) (UniProt Q07912); conditions: at 1 µM
# [19] = target: Activated CDC42 kinase 1 (Homo sapiens) (UniProt Q07912); conditions: at 10 µM
# [20] = target: ALK tyrosine kinase receptor (Homo sapiens) (UniProt Q9UM73); conditions: at 1 µM
# Serine/threonine-protein kinase PAK 4 (Homo sapiens), sequence (O96013 whole entry, looked up): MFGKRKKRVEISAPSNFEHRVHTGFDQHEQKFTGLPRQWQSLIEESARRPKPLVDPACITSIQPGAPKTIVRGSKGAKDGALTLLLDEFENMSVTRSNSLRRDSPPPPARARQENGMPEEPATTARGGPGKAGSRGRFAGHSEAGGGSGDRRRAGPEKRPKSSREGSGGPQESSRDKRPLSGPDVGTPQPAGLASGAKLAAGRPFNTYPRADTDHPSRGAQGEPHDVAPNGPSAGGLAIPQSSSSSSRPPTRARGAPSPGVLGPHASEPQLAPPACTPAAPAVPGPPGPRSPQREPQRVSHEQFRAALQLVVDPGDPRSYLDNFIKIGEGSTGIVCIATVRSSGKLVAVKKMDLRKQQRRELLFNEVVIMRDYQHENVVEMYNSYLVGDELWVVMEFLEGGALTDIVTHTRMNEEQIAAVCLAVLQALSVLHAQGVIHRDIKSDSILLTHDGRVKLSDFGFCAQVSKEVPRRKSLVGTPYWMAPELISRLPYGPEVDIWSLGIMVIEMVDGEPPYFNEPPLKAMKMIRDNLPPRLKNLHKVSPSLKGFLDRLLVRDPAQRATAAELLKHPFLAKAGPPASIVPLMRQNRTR
# Serine/threonine-protein kinase PAK 5 (Homo sapiens), sequence (Q9P286 whole entry, looked up): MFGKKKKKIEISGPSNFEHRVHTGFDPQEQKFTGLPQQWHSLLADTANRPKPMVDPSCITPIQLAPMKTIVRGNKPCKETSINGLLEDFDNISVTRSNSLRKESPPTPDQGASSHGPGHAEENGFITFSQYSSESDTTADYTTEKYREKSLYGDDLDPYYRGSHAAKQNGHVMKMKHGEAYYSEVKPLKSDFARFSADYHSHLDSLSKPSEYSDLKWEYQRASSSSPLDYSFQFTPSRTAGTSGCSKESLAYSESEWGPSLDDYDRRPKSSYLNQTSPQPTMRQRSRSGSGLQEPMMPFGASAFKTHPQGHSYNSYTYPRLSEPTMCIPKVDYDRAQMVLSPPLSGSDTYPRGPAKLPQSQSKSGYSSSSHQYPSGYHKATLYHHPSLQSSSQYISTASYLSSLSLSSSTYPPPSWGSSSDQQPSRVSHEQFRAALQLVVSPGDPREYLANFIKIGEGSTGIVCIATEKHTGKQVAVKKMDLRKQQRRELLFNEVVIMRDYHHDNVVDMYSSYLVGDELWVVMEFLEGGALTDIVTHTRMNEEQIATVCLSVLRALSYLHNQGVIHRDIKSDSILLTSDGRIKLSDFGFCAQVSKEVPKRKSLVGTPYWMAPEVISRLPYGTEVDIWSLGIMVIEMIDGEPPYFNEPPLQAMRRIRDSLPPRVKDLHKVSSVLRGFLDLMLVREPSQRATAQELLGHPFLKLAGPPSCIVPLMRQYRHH
# Ribosomal protein S6 kinase beta-1 (Homo sapiens), sequence (P23443 whole entry, looked up): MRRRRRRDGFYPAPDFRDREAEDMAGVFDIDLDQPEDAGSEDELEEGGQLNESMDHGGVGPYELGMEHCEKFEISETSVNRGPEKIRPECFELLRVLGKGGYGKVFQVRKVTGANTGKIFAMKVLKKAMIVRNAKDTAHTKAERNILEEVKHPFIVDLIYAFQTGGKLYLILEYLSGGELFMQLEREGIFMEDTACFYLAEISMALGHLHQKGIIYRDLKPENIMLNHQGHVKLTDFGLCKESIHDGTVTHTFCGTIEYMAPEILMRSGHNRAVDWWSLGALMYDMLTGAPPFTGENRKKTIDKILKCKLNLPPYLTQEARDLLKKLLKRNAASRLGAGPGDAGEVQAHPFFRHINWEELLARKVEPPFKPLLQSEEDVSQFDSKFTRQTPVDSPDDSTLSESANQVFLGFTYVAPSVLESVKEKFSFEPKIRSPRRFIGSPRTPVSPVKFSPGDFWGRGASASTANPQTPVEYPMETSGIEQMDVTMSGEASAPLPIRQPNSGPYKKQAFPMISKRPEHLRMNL
# Serine/threonine-protein kinase Nek6 (Homo sapiens), sequence (Q9HC98 whole entry): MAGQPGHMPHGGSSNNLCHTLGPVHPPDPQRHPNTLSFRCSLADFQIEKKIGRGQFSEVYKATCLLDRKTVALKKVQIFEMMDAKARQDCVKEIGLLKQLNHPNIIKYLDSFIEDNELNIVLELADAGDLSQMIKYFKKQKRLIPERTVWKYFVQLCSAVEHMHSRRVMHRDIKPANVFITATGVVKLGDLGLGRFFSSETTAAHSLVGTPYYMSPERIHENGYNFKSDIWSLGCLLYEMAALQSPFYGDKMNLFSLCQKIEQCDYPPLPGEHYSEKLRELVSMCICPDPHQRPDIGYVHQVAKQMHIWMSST
# Serine/threonine-protein kinase PAK 2 (Homo sapiens), sequence (Q13177 whole entry): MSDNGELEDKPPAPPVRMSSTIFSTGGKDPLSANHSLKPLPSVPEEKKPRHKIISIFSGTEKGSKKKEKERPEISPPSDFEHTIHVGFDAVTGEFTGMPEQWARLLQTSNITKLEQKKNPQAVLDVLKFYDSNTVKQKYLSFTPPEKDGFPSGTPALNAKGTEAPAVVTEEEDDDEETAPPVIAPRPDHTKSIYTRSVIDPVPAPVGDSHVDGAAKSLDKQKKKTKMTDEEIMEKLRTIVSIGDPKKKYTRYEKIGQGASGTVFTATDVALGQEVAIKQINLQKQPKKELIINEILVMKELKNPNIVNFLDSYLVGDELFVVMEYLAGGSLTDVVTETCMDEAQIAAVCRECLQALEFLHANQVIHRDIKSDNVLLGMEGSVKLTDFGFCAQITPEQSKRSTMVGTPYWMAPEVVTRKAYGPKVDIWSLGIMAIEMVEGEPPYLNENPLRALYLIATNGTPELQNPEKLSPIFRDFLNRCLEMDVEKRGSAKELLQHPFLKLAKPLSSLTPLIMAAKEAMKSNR
# Serine/threonine-protein kinase PAK 6 (Homo sapiens), sequence (Q9NQU5 whole entry, looked up, the tested form may be a part): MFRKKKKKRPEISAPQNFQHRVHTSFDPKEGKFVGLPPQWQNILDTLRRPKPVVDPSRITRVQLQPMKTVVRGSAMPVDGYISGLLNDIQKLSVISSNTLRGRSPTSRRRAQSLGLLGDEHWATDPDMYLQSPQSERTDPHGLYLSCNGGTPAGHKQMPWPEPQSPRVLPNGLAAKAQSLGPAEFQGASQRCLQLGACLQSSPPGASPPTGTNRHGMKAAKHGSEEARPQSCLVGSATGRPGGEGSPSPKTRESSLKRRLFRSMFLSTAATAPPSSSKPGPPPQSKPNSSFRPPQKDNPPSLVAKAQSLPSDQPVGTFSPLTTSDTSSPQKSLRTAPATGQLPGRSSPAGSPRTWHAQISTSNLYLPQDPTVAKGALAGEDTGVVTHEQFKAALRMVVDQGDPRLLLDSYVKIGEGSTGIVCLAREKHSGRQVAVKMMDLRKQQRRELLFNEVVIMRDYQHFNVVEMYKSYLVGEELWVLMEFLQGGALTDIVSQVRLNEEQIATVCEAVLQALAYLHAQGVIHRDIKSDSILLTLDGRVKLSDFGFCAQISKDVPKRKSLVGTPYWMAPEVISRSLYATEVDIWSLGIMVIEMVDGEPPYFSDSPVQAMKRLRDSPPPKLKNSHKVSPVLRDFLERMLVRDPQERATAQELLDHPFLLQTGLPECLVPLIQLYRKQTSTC
# Activated CDC42 kinase 1 (Homo sapiens), sequence (Q07912 whole entry, looked up): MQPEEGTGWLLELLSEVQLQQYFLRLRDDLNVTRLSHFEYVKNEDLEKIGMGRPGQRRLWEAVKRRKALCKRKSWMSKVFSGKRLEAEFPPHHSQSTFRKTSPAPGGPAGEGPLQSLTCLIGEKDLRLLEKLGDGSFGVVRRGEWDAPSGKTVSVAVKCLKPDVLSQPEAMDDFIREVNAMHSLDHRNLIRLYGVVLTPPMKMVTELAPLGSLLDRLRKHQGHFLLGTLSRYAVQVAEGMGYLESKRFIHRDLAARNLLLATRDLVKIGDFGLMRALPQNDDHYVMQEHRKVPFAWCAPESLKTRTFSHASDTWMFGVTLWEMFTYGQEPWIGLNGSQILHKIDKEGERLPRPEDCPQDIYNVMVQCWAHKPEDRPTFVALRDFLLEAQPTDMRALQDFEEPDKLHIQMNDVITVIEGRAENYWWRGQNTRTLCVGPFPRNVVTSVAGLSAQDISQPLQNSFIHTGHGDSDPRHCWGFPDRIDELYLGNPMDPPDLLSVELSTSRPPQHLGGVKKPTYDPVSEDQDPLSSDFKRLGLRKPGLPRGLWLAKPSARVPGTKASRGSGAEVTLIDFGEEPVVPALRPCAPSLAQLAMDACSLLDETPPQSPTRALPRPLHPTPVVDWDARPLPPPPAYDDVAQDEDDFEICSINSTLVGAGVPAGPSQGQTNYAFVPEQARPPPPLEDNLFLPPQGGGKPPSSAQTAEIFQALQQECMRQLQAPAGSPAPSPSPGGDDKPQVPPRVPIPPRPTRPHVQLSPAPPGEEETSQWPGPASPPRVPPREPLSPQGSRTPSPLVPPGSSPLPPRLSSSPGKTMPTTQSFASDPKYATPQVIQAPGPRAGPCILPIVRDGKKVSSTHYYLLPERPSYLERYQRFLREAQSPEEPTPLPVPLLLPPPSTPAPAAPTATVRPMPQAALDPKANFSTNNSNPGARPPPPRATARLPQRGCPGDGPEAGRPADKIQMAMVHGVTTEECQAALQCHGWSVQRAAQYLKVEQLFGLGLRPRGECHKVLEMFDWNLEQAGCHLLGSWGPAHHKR
# Serine/threonine-protein kinase Nek7 (Homo sapiens), sequence (Q8TDX7 whole entry, looked up): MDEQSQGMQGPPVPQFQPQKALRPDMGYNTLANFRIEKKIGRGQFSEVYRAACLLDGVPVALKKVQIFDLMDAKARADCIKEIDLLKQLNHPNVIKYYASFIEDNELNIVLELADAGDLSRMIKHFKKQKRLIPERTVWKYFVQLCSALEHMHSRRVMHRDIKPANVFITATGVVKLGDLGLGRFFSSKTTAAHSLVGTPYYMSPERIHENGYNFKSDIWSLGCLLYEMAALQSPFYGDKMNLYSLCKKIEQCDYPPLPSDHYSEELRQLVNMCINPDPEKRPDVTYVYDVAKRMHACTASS
Structure (SMILES),residual activity [1] [%],residual activity [2] [%],residual activity [3],residual activity [4] [%],residual activity [5],residual activity [6],residual activity [7] [%],residual activity [8] [%],residual activity [9] [%],residual activity [10] [%],residual activity [11] [%],residual activity [12] [%],residual activity [13] [%],residual activity [14] [%],residual activity [15] [%],residual activity [16] [%],residual activity [17] [%],residual activity [18] [%],residual activity [19] [%],residual activity [20] [%]
CCC(=O)Nc1ccc2ncnc(Nc3cccc(Br)c3)c2c1,111,127,79% (inactive),110,89% (inactive),114% (inactive),91,64,110,84,99,86,97,98,107,93,36,70,36,81
Cc1nc2cc3nc(-c4cccs4)cnc3cc2n1C,98,112,104% (inactive),112,102% (inactive),107% (inactive),104,95,99,86,95,101,106,105,111,102,86,107,74,93
O=c1cc(-c2cccc3c2Sc2ccccc2S3)oc(N2CCOCC2)c1,119,93,108% (inactive),122,109% (inactive),140% (inactive),101,101,113,95,106,96,108,91,89,72,80,89,84,97
CC(=O)O/N=C1\C(=C2\C(=O)Nc3cc(Br)ccc32)Nc2ccccc21,84,36,108% (inactive),110,98% (inactive),111% (inactive),90,80,104,100,100,67,88,63,89,67,108,48,15,58
Cc1ccc(NC2=CC(=O)c3sc(C)nc3C2=O)cc1,115,78,106% (inactive),104,109% (inactive),92% (inactive),86,85,93,92,98,93,121,94,102,80,82,80,71,86
COc1ccc(CNc2nc(N(CCO)CCO)nc3c2ncn3C(C)C)cc1,74,49,107% (inactive),96,96% (inactive),86% (inactive),89,86,102,87,89,56,95,66,87,63,129,70,51,80
